The campaign covered roughly 53,000 compounds. About 900 (1.7%) showed an effect of 50% or more. Shown is part of a subset that was picked to be rich in strong results.

The test deals with Mycobacterium tuberculosis. The experiment in a line: Cornell - Phenotypic assay to identify agents that inhibit growth of Mycobacterium tuberculosis. In kind it is functional. More on the design: scale not given: direction of the effect not stated beside the values. As to conditions: 10 mM as filed; unlikely as a test dose.
As for `Cn1nc2c(cc1=O)CN(CCc1nc3ccccc3c(=O)[nH]1)CC2`, the “Percent Effect” value amounted to 8.475%. To `CSCCCNC(=O)C(c1ccccc1C)N(C)C` (centres undefined) belongs 37.97%. To `CCn1nc(C)c(CNC(=O)c2nnc3ccc(OC)cc3n2)c1C` belongs -22.43%.

As for `COc1cccc(N2CCC(CNCc3cccc(C#N)c3)C2)c1` (centres undefined), the “Percent Effect” value came to 63.04%. To `CNc1nc(CS(=O)(=O)c2ccccc2)cs1` belongs 106.2%.

As for `COc1ccccc1CN(C)C(=O)CN1CC(n2nc(C)cc2C)C1`, the “Percent Effect” value is on record as 65.44%. As to `CCCc1nnc(N2CCN(c3ccccc3OCC)CC2)o1`, the “Percent Effect” value was found to be 24.59%. As to `CN(C)[C@H]1CCCCN(C(=O)c2cccc(N3CCS(=O)(=O)CC3)c2)C1`, the “Percent Effect” value stood at -27.17%.

With `Cc1nc(N2CCOCC2)nc(C)c1NS(=O)(=O)c1ccccc1`, the “Percent Effect” value turned out to be 18.03%. As for `CNc1cc(C)nc(-c2cc(NC3CCNCC3)nc3[nH]ccc23)n1`, the “Percent Effect” value was 12.28%. To `Cc1ccc(-c2noc(C3CCN3C(=O)c3c(C)noc3C)n2)s1` (centres undefined) belongs 48.41%. As for `Cc1cc2c(cc1C)OC1(C=C2)CCN(CC(=O)N2CCOCC2)CC1`, the “Percent Effect” value is listed as 44.67%. Take `Cc1nc2sccn2c1CN(CCCN(C)C)Cc1ccco1.O=C(O)CC(O)(CC(=O)O)C(=O)O`: the “Percent Effect” value is 33.13%. For `O=C(Nc1ccccn1)c1csc(NC2CCCC2)n1` the value was 105.8%; for `CSc1sc2c(O)cc(=O)[nH]c2c1C(N)=O`, 28.59%; for `c1cc(-c2ccc3c(c2)C2(CC3)CCN(c3nncs3)CC2)ccn1`, 26.32%.

Regarding `O=C(Cn1ccnc1)N1C[C@@H]2CC[C@H](Oc3ccccc3F)[C@@H]2C1`, the “Percent Effect” value is -34.19%. Take `CC(C)c1ccc(NC(=O)Cn2cc(I)cn2)cc1`: the “Percent Effect” value is 64.63%. For `CC(=O)N1CCC(CCc2ccnc(NC(=O)c3ccccn3)c2)CC1` the value was -18.95%; for `CN1CCCc2cc(-c3cncn3CC(=O)NC(C)(C)C)ccc21.Cl`, 13.27%. On to `CCOc1ccc(NC(=O)NCCS(=O)(=O)CC)cc1C`, for which the “Percent Effect” value came to 60.38%. For `OCCN1CCN(Cc2cc(Cl)cc3cccnc23)CC1` the value was -20.78%; for `COc1ccc(N(c2ccc(C)cc2)c2ccc(C(=O)O)s2)cc1`, 2.836%. In the case of `Cc1ccc(-c2nc(CN3CC(n4nc(C)cc4C)C3)no2)cc1`, the “Percent Effect” value turned out to be 102.5%. Regarding `CC(C)(C)OC(=O)N1CCn2c(nnc2C2CCCNC2)C1` (centres undefined), the “Percent Effect” value is -27.32%. For the compound `Cc1noc(C)c1-c1nc(N(C)C)ncc1-c1cnccn1`, the “Percent Effect” value worked out at -5.73%. For the compound `CC(Cn1cncn1)NCc1csc2c1CCCC2` (centres undefined), the “Percent Effect” value is reported as 6.492%. For `COCCOCCCNC(=O)c1cc(Cl)cc2cccnc12` the value was 14.25%. As for `CCSCCNc1nc(-c2ccccn2)nc2c1c(C)nn2C`, the “Percent Effect” value is on record as 51.67%.

With `CC1(C)OC(=O)N(CCOc2ccc(F)cc2)C1=O`, the “Percent Effect” value was 15.77%. As for `CCc1c(C)sc2c1c(N)nc(=O)n2CCN1CCCCC1`, the “Percent Effect” value turned out to be 22.93%. To `CC(C)NC(=O)C1(Cc2ccccc2-c2ccccc2)CCCNC1` (centres undefined) belongs -4.67%; to `O=C(Nc1ccccc1)c1ccc(NCc2ccccc2CO)nn1`, 16.95%. For `COc1ccc(CN(C)C(=O)NCc2c(C)cc(C)nc2OC)cc1` the value was -10.68%. On to `O=C(CCn1c(C(F)F)cc2cccnc21)NC1CCCC1`, for which the “Percent Effect” value came out at -12.05%. To `CNC(=O)CN1CCOCC12CCN(C(=O)c1ccc(C)cc1)CC2.O=C(O)C(F)(F)F` belongs 15.73%; to `CC(Oc1ccccc1C(F)(F)F)C(=O)NCC(N)=O` (centres undefined), -32.94%; to `Cc1cc(C(=O)Nc2cccn(Cc3ccc(F)cc3)c2=O)no1`, 24.65%.

With `COc1ccc(CN2CCC3(CC2)CCN(CC2CC2)C3=O)cc1.O=C(O)C(F)(F)F`, the “Percent Effect” value is recorded as 6.492%. Consider `CN(C)CCn1c(=O)oc2ccc(NC(=O)CSc3ccccc3)cc21`, for which the “Percent Effect” value is listed as 68.34%. To `Cl.Clc1cccc(N[C@H]2CCCN[C@H]2Cc2ccccc2)c1` belongs 107%. As for `O=C(O)C1CN(c2cccc(F)c2)CCO1` (centres undefined), the “Percent Effect” value was -11.48%. `CN1CCCC(c2cncc(-c3cccc(C(F)(F)F)c3)n2)C1` (centres undefined): the “Percent Effect” value came to 51.88%. On to `Cc1cc(CN(C)C(=O)C2CC(=O)N(Cc3cccnc3)C2)on1` (centres undefined), for which the “Percent Effect” value came to 14.11%.

Take `CCN(Cc1ccccc1)S(=O)(=O)C1CCS(=O)(=O)CC1`: the “Percent Effect” value is recorded as 11.98%. On to `Cc1csc(CN2CC(CO)Oc3ccccc32)n1` (centres undefined), for which the “Percent Effect” value worked out at 26.95%.

In the case of `CC(C)=CCN1CCC2(CC1)CC(=O)N(Cc1cc(F)cc(F)c1)C2`, the “Percent Effect” value is recorded as 20.01%. Take `Cc1ccc(CN2CCC3(CC2)NC(=O)CC3c2ccccc2)s1.O=C(O)C(F)(F)F` (centres undefined): the “Percent Effect” value is 1.118%. As to `CS(=O)(=O)C1CCN(S(=O)(=O)c2ccc(F)c(F)c2)CC1`, the “Percent Effect” value came to 25.65%.

Regarding `O=C(O)c1cc(/C=C/c2ccc3ccccc3c2)ncn1`, the “Percent Effect” value was 74.73%. For `COc1ccccc1C1CC(=O)Nc2c1c(=O)[nH]n2C(C)C` (centres undefined) the value was 7.683%; for `NC1(CN2CCCCC2)CCCCC1`, -23.07%. To `CCc1sc(-c2nnc(CNC(C)Cn3cc(C)cn3)o2)cc1C` (centres undefined) belongs 15.55%; to `Cc1nc(C2CCN(C(=O)c3ccn(C)n3)CC2)c2sccn12`, -12.4%. In the case of `OC(COCc1ccco1)CN1CCC(Cn2cccn2)CC1` (centres undefined), the “Percent Effect” value is -18.82%. To `CC(=O)Nc1ccc(Oc2cc(C)nc(C3CCCNC3)c2)cc1.Cl` (centres undefined) belongs 31.88%; to `Cl.NC(CC1CCCCC1)c1ccccc1` (centres undefined), 52.12%; to `CCOc1nnc(CN(C)C2CCCN(c3cccnn3)C2)s1` (centres undefined), 26.02%. As to `CC1(c2ccccc2)CCCN(Cc2cncn2C2CCCC2)C1` (centres undefined), the “Percent Effect” value amounted to 105.1%.

In the case of `CC(CNC(=O)c1ccc(C#N)cc1)N1CCc2ccccc21` (centres undefined), the “Percent Effect” value is recorded as 20.43%. To `O=C(NC1CCCN(Cc2c(F)cccc2F)C1)c1cc[nH]n1` (centres undefined) belongs -25.78%; to `Cc1cc(N2CCC(CC(N)=O)CC2)nc(-c2ccncc2)n1`, 23.93%; to `Cc1ccc(S(=O)(=O)N(C)CC(N)=O)c(Cl)c1`, 18.08%. For `CCn1cnnc1CNC(=O)N1CCN(c2cccs2)CC1` the value was -10.74%. For `NC(=O)NC(=O)CNC1(c2ccc(Cl)cc2)CCCC1` the value was 4.44%; for `Cc1cc(C)n(CC2CN(CC(=O)NC(C3CC3)C3CC3)CCO2)n1` (centres undefined), -31.15%. `Cc1ccc(C2CN(Cc3cccc4[nH]ccc34)CCO2)nc1` (centres undefined): the “Percent Effect” value was determined as -22.89%. On to `CC(C)NC(=O)Cc1cnc(-n2cccc2)s1`, for which the “Percent Effect” value was 43.3%.

As for `Cc1nc(NC2CCCCC2)cc(C2CCCNC2)n1.Cl` (centres undefined), the “Percent Effect” value is given as -33.64%. For `Cc1cc(CN2CCCC2)cc(Oc2nc(C)cnc2C)c1` the value was -0.05473%.

On to `Cc1cc(NCCCNc2cccnc2)n2nc(C)c(C)c2n1`, for which the “Percent Effect” value is listed as 31.25%.

In the case of `Cc1ccc(NC2CCN(C(=O)Cc3cccs3)CC2)nn1`, the “Percent Effect” value was -3.843%. To `CCn1ccc(-c2cc(NCCCOc3ccccc3C)nc(C)n2)n1` belongs 93.67%. To `Cc1nnc(N2CC[C@H]3C[C@@H](C(=O)NC4CCCC4)O[C@H]3C2)s1.O=C(O)C(F)(F)F` belongs -17.08%; to `O=C(NCCc1cc(N2CCOCC2)nc(NC2CC2)n1)C1CC1`, 33.35%. For the compound `COc1ccc2c(c1)C(=O)N(C)C1(CCN(CC=C(C)C)CC1)N2`, the “Percent Effect” value was found to be 0.8841%. As to `O=C(COc1ccc2c(c1)CCC2)N1CCCC(n2cccn2)C1` (centres undefined), the “Percent Effect” value came out at -23.81%. To `O=C(O)c1ccc(S(=O)(=O)Nc2c(F)cccc2-n2cccn2)cc1` belongs 7.087%; to `Cc1cc(C)n(C2CCN(Cc3nc4ccccc4n3C)CC2)n1`, 18.24%; to `CNc1cc(C2CCCN2C(=O)c2ccc(=O)[nH]n2)ccn1.O=CO` (centres undefined), 2.671%. For the compound `Cc1nc2sccn2c1CNC1(c2ccccc2F)CCCC1.O=C(O)CC(O)(CC(=O)O)C(=O)O`, the “Percent Effect” value is 21.81%. To `CCc1nc2ccccc2c(=O)n1CC1(O)CCN(CC(=O)OC)CC1` belongs 13.86%; to `CN1CCOC(c2cncc(CCC(=O)N(C)C)n2)C1` (centres undefined), -44.27%; to `COc1cc(C(=O)N2CC3(CCNCC3)c3cc(Cl)ccc32)ccn1.O=C(O)C(F)(F)F.O=C(O)C(F)(F)F`, 15.78%. Turning to `CCN(CC(C)C#N)C(=O)CNc1ccc(C(N)=O)c(C)c1` (centres undefined), the “Percent Effect” value is given as 7.465%. In the case of `Cc1c(C(=O)N2CCN(c3ncccn3)CC2)n(C)c2ccc(Cl)cc12`, the “Percent Effect” value is listed as 45.95%. For `CC(C)c1cc(CN2CCNCC2)no1` the value was 107.4%; for `CCN(C(=O)c1ccc2c(c1)OCO2)C1CC(=O)NC1=O` (centres undefined), -9.897%.

As to `COc1cccc(CNCc2ccc(F)cc2Cl)c1O`, the “Percent Effect” value was 52.17%. For `COC(=O)[C@@H](NC(=O)c1snnc1-c1ccc(OC)cc1)C(C)C`, the “Percent Effect” value turned out to be 58.81%. For `Cc1cc(F)ccc1N1CCCC(Nc2nccn3cnnc23)C1=O` (centres undefined) the value was -2.577%. To `N#Cc1c(Cl)nsc1NCc1ccc(N2CCC(CO)CC2)cc1` belongs 51.2%; to `CNc1nc2c(s1)C(c1ccccc1Cl)CC(=O)N2` (centres undefined), 45.9%.

Turning to `CCOCCOC(C)C(=O)Nc1nccn1Cc1ccccc1` (centres undefined), the “Percent Effect” value was 4.045%. To `CCC(C)NC(=O)Nc1cccc(OC)c1` (centres undefined) belongs -23.11%; to `COc1cccc(N2CCC(N3C[C@@H](NC(C)=O)[C@H](C(C)C)C3)CC2)c1`, 34.03%.

Turning to `O=C1CC(c2ccccc2C(F)(F)F)c2sc(N3CCOCC3)nc2N1` (centres undefined), the “Percent Effect” value was determined as 43.16%.

Consider `NC1(c2nc(-c3ccccc3)cc(=O)[nH]2)CCCC1`, for which the “Percent Effect” value is listed as 17.2%. As for `CC1=N[C@@]2(CC[C@@H]3CN(C(=O)NCc4ccccc4C)C[C@@H]32)C(=O)N1`, the “Percent Effect” value is listed as 15.83%.

With `Cc1csc2c(C3CCN(CCOc4ccccc4F)CC3)nc(C)n12`, the “Percent Effect” value was -14.57%. Regarding `CCNC(=O)c1ccc(NC(=O)N(C)Cc2cccn2C)c(C)c1`, the “Percent Effect” value worked out at 26.39%. `CCc1nccn1C1CCCN(C(=O)c2cccc3c2OCO3)C1` (centres undefined): the “Percent Effect” value is -43.9%. As for `Fc1ccc(N2CCC3(CC2)CC(OCc2cccnc2)CO3)cc1.O=C(O)C(F)(F)F` (centres undefined), the “Percent Effect” value is 62.76%. For `CC(=O)N1CCC2(CCN(S(=O)(=O)c3ccccc3)CC2)C1` the value was -13.67%. To `CCc1noc(C(C)N2CCN(CC(C)C)CC2)n1` (centres undefined) belongs -14.43%. Take `COc1cc(Oc2cnc3ccccc3n2)ccc1CN1CCCC1`: the “Percent Effect” value stood at 89.59%. For `CC(C)CCNc1nc(C(=O)NC2CC2)cs1` the value was 44.5%. To `CCN(C(=O)c1cc(C)oc1C)C1CC1` belongs 4.626%; to `COc1ccc(C(NCc2ccc(C#N)cc2)C2CC2)cc1.Cl` (centres undefined), -15.68%.

Values taken from ChEMBL document CHEMBL3988442, “University of Dundee, Small-Polar-MMV Screening Library” (2021).
